This is a sample that favours compounds with a hit; in the whole collection about 10% have one here.
Luciferase inh: blocks purified firefly luciferase enzyme activity | P08659 | purified P. pyralis luciferase, luminescence, biochemical | Potency, µM (series often up to 115 µM), most hits filed as inhibitors | hit rate 2.5% among 76,000; note: nearly all actives have a fitted effect of over 65% in size
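Cell-free enzyme assay, 10nM P. pyralis luciferase, luciferin and ATP each at 10uM. Inhibition profiled over a 6-point titration, read as luminescence.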
NIH3T3 tox: NIH 3T3 cell cytotoxicity; NIH 3T3 viability, CellTiter-Glo ATP luminescence, 48-72 h; Potency, µM (top dose mostly 96.7 µM), without a hit: at the highest dose activity change, negative = cytotoxicity, usual class: inhibitors; hit rate 4.3% among 94,000; note: nearly all actives have a fitted effect of over 55% in size
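Cytotoxicity is measured as loss of cellular ATP: NIH 3T3 cells (400/well) are exposed to compound for 48 or 72 hr at 37 °C, then CellTiter-Glo luminescence is imaged after 10 min at room temperature.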
HEK293 tox: cytotoxic compounds in HEK 293 cells; Potency, µM (series often up to 115 µM), without a hit: top-dose activity change, negative = cytotoxicity, usual class: inhibitors; HEK 293 viability, ATP luminescence (CellTiter-Glo), 48-72 h; hit rate 6.6% among 94,000; AID 1345083; note: nearly all actives have a fitted effect of over 60% in size
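Pintool-delivered compounds were incubated with HEK 293 cells (250 cells/well) at 37 degree Celsius for 48 or 72 hr. ATP-dependent luminescence (CellTiter-Glo) then reported remaining viable cells.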
GPT2 inh: inhibitors of human GPT2 alanine aminotransferase. Q8TD30. Recombinant GPT2, coupled pyruvate oxidase/HRP Amplex Red fluorescence. Potency, µM (top dose mostly 57.7 µM), for inactives: top-dose activity change, negative = inhibition, actives largely listed as inhibitors. hit rate 0.25% among 100,000; note: nearly all actives have a fitted effect of over 60% in size
Target sequence (Q8TD30 whole entry, looked up): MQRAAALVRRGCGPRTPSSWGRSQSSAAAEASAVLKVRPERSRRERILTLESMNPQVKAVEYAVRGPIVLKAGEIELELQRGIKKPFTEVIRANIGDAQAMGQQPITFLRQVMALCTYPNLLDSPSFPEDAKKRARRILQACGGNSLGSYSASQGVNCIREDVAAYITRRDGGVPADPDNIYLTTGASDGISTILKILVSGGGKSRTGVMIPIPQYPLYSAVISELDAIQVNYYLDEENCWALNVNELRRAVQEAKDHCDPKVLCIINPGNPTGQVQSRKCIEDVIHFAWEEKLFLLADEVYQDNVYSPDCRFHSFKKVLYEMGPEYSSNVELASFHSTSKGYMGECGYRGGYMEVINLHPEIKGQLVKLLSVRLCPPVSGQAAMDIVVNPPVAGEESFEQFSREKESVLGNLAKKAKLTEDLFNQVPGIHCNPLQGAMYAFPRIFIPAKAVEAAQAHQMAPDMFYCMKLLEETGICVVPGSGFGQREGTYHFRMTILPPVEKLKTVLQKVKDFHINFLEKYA
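Fluorescence read-out: pyruvate from GPT2 turnover coupled to pyruvate oxidase, HRP and Amplex Red (0.2mM ThPP, 0.2U/mL PO and HRP, 50uM Amplex final). Substrates 250uM a-KG, 2mM L-alanine; enzyme 10ng/uL; 30 min RT.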
hNpr1 antagonist: human Npr1 receptor antagonism. Potency, µM (doses to about 46.3 µM), inactives show top-dose activity change, negative = inhibition, usual class: inhibitors. hit rate 1.6% among 76,000. HEK293 hNpr1 GloSensor cGMP, ANP-stimulated luminescence. P16066; calls by dose curve; note: nearly all actives have a fitted effect of over 60% in size
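Compound pre-incubated 30 min at room temperature on GloSensor-loaded HEK293 cells stably carrying hNpr1 and the pGS-40F cGMP biosensor. Stimulation uses hNppA at 0.1 nM final; luminescence is taken at baseline and 20 min post-agonist.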
Numbers without * were called inactive; i = inactive; ? = inconclusive; · = no result given; [ ] = dose if it differs, or a comment. Unless noted, calls come from the whole dose curve; as a rule, active = well fitted curve in the direction sought with a large enough effect; inconclusive = small, poorly fitted or top-dose-only effect, or another doubt; inactive = no such curve, though single readings can be large; an effect the other way counts as inactive or inconclusive. % is set by controls: 0 for no effect and ±100 for the full control effect; potency is the fitted concentration of half-maximal effect.

SMILES	Luciferase inh	NIH3T3 tox	HEK293 tox	GPT2 inh	hNpr1 antagonist
COc1cc([C@H]2Oc3cc([C@H]4Oc5cc(O)cc(O)c5C(=O)[C@H]4O)ccc3O[C@H]2CO)ccc1O	·	·	·	12µM*	·
Cc1noc(C)c1-c1cc2cc(C(C)C)oc2c(-c2cccnc2)n1	i	?	?	-19%[88.5 µM]	-3%[70.6 µM]
CCCN1CCCC2(CCN(S(=O)(=O)c3cccc(OC)c3)C2)C1=O (centres undefined)	i	-1%	1%	i	2%
O=C(Nc1ccc(Cl)cc1)c1cc(-c2ccc[nH]2)n[nH]1	?	-25%	?	i	1%
COc1ccc(-c2nc(C)nc3c2CN([S+](=O)([O-])c2cccs2)CC3)cc1	·	28µM*	i	-5%	·
Cc1oc(-c2cccc(C(F)(F)F)c2)nc1CN1CCCC(CO)C1 (centres undefined)	i	-27%	?	-4%	2%
Cc1ccc(-c2cn3cc(C(=O)NCc4cccs4)nc3s2)cc1	·	?	?	-13%[88.5 µM]	·
CCN1c2cc(C(=O)Nc3cccc(F)c3)ccc2C(=O)N2CCCCC21 (centres undefined)	?	?	?	-1%	0%
CC(C)(C)c1cc(C[C@@H]2C[C@H](NCc3ccccn3)C2(C)C)no1	i	50µM*	50µM*	i	?
Cc1nn(-c2ccc(F)cc2)c(Oc2ccccc2)c1CCC(=O)NCC1CC1	i	?	?	?	?
COc1ccnc(N2CC[C@H](c3nnc(-c4ccc(C)cc4)o3)C2)n1	?	?	100µM*	-2%[88.5 µM]	-3%[70.6 µM]
COCCN[C@@H]1C[C@@H]2c3[nH]c4ccccc4c3C[C@@H](C(=O)OC)N2[C@H](c2ccc(F)c(F)c2)C1	i	25µM*	22µM*	-8%	?
O=C(Nc1cccn2nc(C3CCC3)nc12)c1cccc(C(F)(F)F)c1	i	?	?	?	-11%
COc1ccc(NC(=O)[C@@H]2C[C@@H](c3ccc(F)cc3)N([S+](=O)([O-])c3ccccc3)C2)cc1	i	?	?	-6%	-15%
COc1ccc(CN2Cc3cc(NC(=O)c4cc(OC)cc(OC)c4)ccc3OC(C)C2=O)cc1 (centres undefined)	i	?	20µM*	i	-2%
CCC(CC)NC(=O)CCC1CCN(C(=O)c2ccc(C)cc2)CC1	40µM*	-6%	-11%	i	-13%
COc1ccc(-c2cnc([C@@H]3COCCN3C3CCCCC3)[nH]2)cc1	i	?	32µM*	-10%[88.5 µM]	5%[70.6 µM]
Cc1ccc2nc(C3CCCN(Cc4ccc(-c5cncnc5)cc4)C3)[nH]c(=O)c2c1 (centres undefined)	i	4%	5%	1%	2%
COc1ccc(-c2noc([C@@H]3C[C@@H](O)CN3Cc3ccc(F)cc3)n2)cc1	45µM*	-17%[174 µM]	?	1%[88.5 µM]	-9%[70.6 µM]
COc1ccccc1-c1[nH]nc2ncc(C(=O)N(C)c3ccccc3)nc12	i	?	89µM*	1%[88.5 µM]	-22%[70.6 µM]
O=C(Nc1ccc2c(N3CCCCC3)ncnc2c1)c1ccc(F)cc1	?	28µM*	?	i	-19%
Cn1c(C(=O)N2CCC(N3CCCCC3)CC2)cc2c1CCN(Cc1cccc(F)c1)C2	i	?	?	-15%	1%
CN1CCCC2(C1)CN(C)c1ccc(C(=O)NCCOc3ccccc3)cc12 (centres undefined)	i	?	?	-6%[88.5 µM]	0%[70.6 µM]
COc1ccc(F)cc1-c1cccc(C(=O)NCCNC(=O)c2ccccc2)c1	·	?	?	i	·
O=C(OCc1ccccc1)N1CCOCC12CCN(Cc1ccncc1)CC2	i	35µM*	50µM*	i	-5%[70.6 µM]
SMILES	Luciferase inh	NIH3T3 tox	HEK293 tox	GPT2 inh	hNpr1 antagonist
Cc1ccccc1-c1[nH]nc2ncc(-c3cccc(F)c3)nc12	20µM*	?	63µM*	1%[88.5 µM]	-23%[70.6 µM]
CNC(=O)c1cc(C2CC2)nc2c1c(C1CCN(C(=O)c3cccnc3)CC1)nn2C	·	-2%	i	·	·
COc1ccc(-c2ccc3c(c2)C(=O)N2C[C@@H](NS(=O)(=O)c4ccc(F)cc4)C[C@H]2C(=O)N3)c(OC)c1	i	?	28µM*	?	-22%
Cc1ccc(CNC(=O)C2CCCCc3nnc(-c4ccccc4)n32)o1 (centres undefined)	·	-14%	-3%	1%	·
Cn1ncc2c(N3CCN(S(N)(=O)=O)CC3)nc(-c3cccnc3)nc21	i	40µM*	?	0%	5%
O=C(NCC1CC1)[C@@H]1CCCN1c1nccc(Nc2ccccc2Cl)n1	·	?	?	3%	·
Cc1cc(F)cc(CN2CCOc3cc([S+](=O)([O-])N(C)C)ccc3C2)c1	i	40µM*	79µM*	-2%[88.5 µM]	-25%[70.6 µM]
Cc1ccc(S(=O)(=O)N2CCC(OC3CCN(Cc4ccccc4)CC3)CC2)cc1C	i	35µM*	?	i	-22%
O=C(Nc1ccc(Cl)cc1)c1nc2c(o1)CCN(Cc1nccs1)CC2	22µM*	?	?	i	2.2µM*
O=C(NC1CCCCCC1)C1CCc2nnc(C3CCN([S+](=O)([O-])c4ccccc4Cl)CC3)n21 (centres undefined)	·	?	-13%[172 µM]	i	·
CN(c1ccccc1)c1cc(=O)c2ccnc(-c3cccnc3)c2o1	i	18µM*	-28%[172 µM]	1%[88.5 µM]	7%[70.6 µM]
c1cc(-c2noc([C@@H]3CCCN3Cc3ncc[nH]3)n2)cc(N2CCCC2)n1	i	?	100µM*	i	-27%[70.6 µM]
CCOC(=O)C[C@@H]1C[C@@H](C(C)C)[C@H](CNC(=O)C(C)(C)C)C=C1C	i	?	?	3%[88.5 µM]	3%[70.6 µM]
O=C(CCc1conc1-c1cccc(F)c1)NCc1ccc(F)cc1	45µM*	?	?	i	-6%
CCOc1ccc(CC(=O)N2CCC[C@H]2c2nc(-c3ccc(C)cc3)no2)cc1	i	?	?	1%	-2%
Cc1ccc(C(=O)NC2CCN(Cc3cccc(-c4cccs4)c3)CC2)cc1	·	-29%	?	-4%	·
CN1CCC(Oc2ccc(C(=O)NCCc3ccccn3)cn2)CC1	40µM*	-11%	-8%	-11%	-1%
O=C(NCCCN1CCCC1)c1ccc(-c2ccc(N3CCCCC3)nc2)cc1	?	?	?	i	0%
O=C(c1ccccc1)N1CCC(C(=O)N2CCC(N3CCOCC3=O)CC2)CC1	·	-1%	2%	-3%	·
CN1CC(=O)N(c2ccc([N+](=O)[O-])cc2)Cc2c1ncnc2N1CCC(N2CCOCC2)CC1	i	?	-16%	i	0%
